The subject of this assay is MDA-MB-468 breast. The experiment in a line: NCI-60 one-dose screen, 48 h (100 = growth as untreated, 0 = no growth, -100 = all killed). The settings on record: 10 µM unless noted.

Each structure is given as a SMILES string. About 83,000 compounds went through this panel and 20% of them were active in at least one assay; those are over-represented in the sample as a whole.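 96-well plates, one dose, 48 hours. Percent growth reported; active if below 10.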 A number with no mark means an inactive call. Calls of active or inactive are those of the source.

On to `CC1=NN(c2ccccc2)C(=O)C1C(=O)c1ccccc1` (centres undefined), for which the growth is 83.4%.
For `COc1cc(-c2nn(-c3cccc(NC(=O)Nc4cccc(C(F)(F)F)c4)c3)cc2-c2ccncc2)ccc1Cl` the value was -27.6% (active).
On to `CC(=C(c1ccc(OCCN2CCCC2)cc1)c1ccc(OCCN2CCCC2)cc1)c1ccc(Cl)cc1`, for which the growth is -85.3% (active).
For `O=C(Cn1nnc2ccccc21)N/N=C/c1c[nH]c2ccccc12` the value was 34.5%; for `CN1c2ccccc2[C@]2(Cc3ccccc3)Cc3ccccc3N[C@H]12`, 115%.
For `C=CC(=O)Nc1ccc2ncnc(Nc3cccc(NS(=O)(=O)CCC)c3Cl)c2c1` the value was -31.9% (active); for `Nc1nc(Nc2ccc(F)cc2)nn1C(=O)c1cc(Cl)ccc1Cl`, 60.6%; for `CCOC(=O)c1cnn2c(-c3ccc(Cl)cc3)nc(NCc3ccccc3)nc12`, 84.8%.
For `Cc1ccc(NC(=O)Cn2cc(CN3CCN(c4ccnc5cc(Cl)ccc45)CC3)nn2)cc1` the value was 88.1%.
As to `COC(=O)[C@@H](Cc1c[nH]c2ccccc12)NC(=O)/C=C/c1ccccc1`, the growth is 19.6%.
For `CCCCCCCCCCN1CCC(N2CCCCC2)CC1` the value was -73.2% (active); for `O=S(=O)(Oc1ccc(-c2ccc3sccc3c2)cc1)c1ccccc1`, 85.2%.
With `COc1ccc(/C=c2\nc3n(-c4ccccc4)c4nc5c6c(sc5c(=N)n4n-3c2=O)CCCC6)cc1`, the growth was 90.1%.
For `O=C(/C(=C/c1ccc([N+](=O)[O-])cc1)SCc1ccc(Cl)cc1)c1ccc(F)cc1`, the growth was 77.2%.

The values are drawn from PubChem BioAssay (NCI).
